Source: PubChem
HepG2 tox – counter-screen for TGF-b inhibitors: cytotoxicity in HepG2 cells. Potency, µM (titrated, usually from 46.1 µM), without a hit: top-dose activity change, negative = cytotoxicity, actives largely listed as cytotoxic. HepG2 CAGA-GFP viability, ATP luminescence, 18 h. hit rate 0.76% among 410,000; further: potency means the concentration at half of the fitted maximal effect
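HepG2 CAGA-GFP cells (1000/well, DMEM with 1% FBS) received compound, then TGF-beta at 500 pg/mL final, and were incubated 18 hours at 37 degrees C. Viability was read by CellTiter-Glo luminescence. Media-only wells were set as complete cell-killing and DMSO as no toxicity.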
Six1-Eya2 blk – blocks human Six1 binding to Eya2 | Q15475+O00167 | AlphaScreen GST-Six1/His-Eya2 binding, biochemical; hits give low values | hit rate 0.56% among 360,000 | activity change, % (concentration not given with the values); in the data active means activity change below about -65%; inconclusive means mostly about -30% to -63%; further: on the % scale 0 is the no-effect control and ±100 the full control effect
Target sequence (O00167 whole entry, looked up): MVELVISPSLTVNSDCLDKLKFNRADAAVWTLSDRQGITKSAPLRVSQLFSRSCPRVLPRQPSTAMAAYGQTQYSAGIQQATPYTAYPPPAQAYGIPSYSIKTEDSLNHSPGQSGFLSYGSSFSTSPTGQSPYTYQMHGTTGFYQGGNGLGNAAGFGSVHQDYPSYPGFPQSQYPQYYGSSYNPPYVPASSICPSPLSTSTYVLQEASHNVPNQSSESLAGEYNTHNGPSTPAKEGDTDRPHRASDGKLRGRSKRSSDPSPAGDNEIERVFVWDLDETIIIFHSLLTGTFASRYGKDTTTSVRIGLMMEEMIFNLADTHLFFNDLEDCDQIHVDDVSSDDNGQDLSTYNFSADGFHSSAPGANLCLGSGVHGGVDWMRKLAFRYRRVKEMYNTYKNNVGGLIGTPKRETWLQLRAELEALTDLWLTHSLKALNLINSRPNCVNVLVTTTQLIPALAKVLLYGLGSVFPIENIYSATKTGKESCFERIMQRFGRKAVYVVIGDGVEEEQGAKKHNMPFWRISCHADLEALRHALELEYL
Target sequence (Q15475 whole entry, looked up): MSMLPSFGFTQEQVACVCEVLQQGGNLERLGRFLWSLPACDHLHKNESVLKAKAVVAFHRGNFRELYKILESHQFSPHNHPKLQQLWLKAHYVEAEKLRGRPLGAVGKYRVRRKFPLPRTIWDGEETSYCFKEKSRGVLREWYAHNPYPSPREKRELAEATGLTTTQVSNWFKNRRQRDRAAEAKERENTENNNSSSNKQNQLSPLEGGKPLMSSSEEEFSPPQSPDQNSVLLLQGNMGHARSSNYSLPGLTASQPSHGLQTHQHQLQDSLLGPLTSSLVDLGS
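Homogeneous AlphaScreen proximity assay pairing GST-Six1 with His-tagged Eya2 (added as 5X mix: 250 nM and 500 nM) in 50 mM Tris pH 8.0, 300 mM NaCl, 1 mM TCEP. Glutathione donor and nickel acceptor beads; 1 h, 37 °C, dark.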
CtBP-E1A blk – blocks the CtBP interaction with E1A | activity change, % (concentration not given with the values) | AlphaScreen GST-E1A/His-CtBP binding, 1536-well; hits give low values | hit rate 0.49% among 340,000 | AID 651724; in the data active means activity change below about -65%; inconclusive means mostly about -30% to -63%; further: on the % scale 0 is the no-effect control and ±100 the full control effect
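AlphaScreen with 125 nM GST-E1A and 125 nM His-CtBP (5X stocks) in Tris pH 8.0, 300 mM NaCl, BSA, Tween 20, TCEP. Compounds preincubated 2 h at 37 deg C, then glutathione donor/nickel acceptor beads added for 1 h at 37 deg C in dark.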
TGFb inhibitor – inhibitors of TGF-b signaling; HepG2 CAGA-GFP TGF-b/SMAD3 reporter, GFP fluorescence, 18 h; TGF-beta stimulated, 500 pg/mL final; Potency, µM (series often up to 46.1 µM), without a hit: at the highest dose activity, negative = inhibition, actives largely listed as inhibitors; hit rate 1.2% among 410,000; further: potency means the concentration at half of the fitted maximal effect; on the % scale 0 is the no-effect control and ±100 the full control effect; nearly all actives have a fitted effect of over 65% in size
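Read-out: total well GFP (ex488/em500-530) summed from mean per-cell fluorescence. Cells: HEPG2 CAGA-GFP, 1% FBS DMEM, 18 h at 37 degrees C with 500 pg/mL final TGF-beta. Unstimulated wells served as the full-inhibition control; stimulated DMSO wells = 0%.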
ATXN2 expr inh – reduces ATXN2 reporter expression in HEK-293 cells; Potency, µM (doses to about 57 µM), inactives show at the highest dose activity change, negative = inhibition, most hits filed as inhibitors; AID 1745845; hit rate 0.72% among 360,000; HEK-293 ATXN2-luciferase reporter, luminescence, 24 h; further: potency means the concentration at half of the fitted maximal effect; on the % scale 0 is the no-effect control and ±100 the full control effect; nearly all actives have a fitted effect of over 55% in size
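qHTS (up to 57 uM final) was run with 24 h compound exposure of reporter cells at 37 °C. Each well was multiplexed: SteadyGlo luminescence measured ATXN2-luciferase expression after a fluorogenic Gly-Phe-AFC viability readout (25 uM final).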
S2 tox – reduces viability in counter-screen for ATXN expression inhibitors | S2 cells (HEK-293 line with an ATXN2-luciferase reporter) viability, CellTiter-Fluor protease fluorescence, 24 h | Potency, µM (highest dose often 56.7 µM), hits mostly cytotoxic | hit rate 0.49% among 400,000 | AID 651635; further: potency means the concentration at half of the fitted maximal effect; nearly all actives have a fitted effect of over 40% in size
* hit, by the source's call; ! = repeats disagree; [ ] = another dose, or the depositor's remark. Shown are actives, neighbours in structure and some others; about 2.8% of the full set was active somewhere. Unless noted, the call rests on the fitted dose curve; in most records, active means well fitted curve in the direction sought with a large enough effect; inconclusive means small, poorly fitted or top-dose-only effect, or another doubt; inactive means no such curve, though single readings can be large; an effect the other way counts as inactive or inconclusive.

For CCc1ccc(OCC(=O)N(Cc2cccs2)c2ccc(Cl)cc2)cc1 the results were HepG2 tox -33%, TGFb inhibitor 16µM*, ATXN2 expr inh -31% and S2 tox inconclusive.
COc1ccc(CN2CCCC(n3cc(C(=O)N4CCCCC4)nn3)C2)cc1OC (configuration not stated) was read as S2 tox inactive.
Screening Cc1nc2ccccc2c2oc(C(=O)NCc3ccccn3)cc12 returned HepG2 tox -8%, Six1-Eya2 blk inconclusive, CtBP-E1A blk inconclusive, TGFb inhibitor 12%, ATXN2 expr inh -13% and S2 tox inactive.
For CCOc1ccc(NC(=O)c2c(NCc3cccnc3)sc3c2CCC(C)C3)cc1 (configuration not stated) the results were HepG2 tox -41% and TGFb inhibitor 13µM*.
Screening COc1cc(=O)n2c(c1C(=O)N(C)Cc1ccsc1)CCN(Cc1cnn(C)c1C)CC2 returned S2 tox inactive.
COc1ccc(C)cc1NC(=O)NCc1cccn1Cc1ccccc1 was read as HepG2 tox -5%, TGFb inhibitor 2%, ATXN2 expr inh -15% and S2 tox inactive.
`O=C1CCCC(=O)C1C(=O)c1ccc(C(F)(F)F)cc1[N+](=O)[O-]` gave ATXN2 expr inh 11%.
For CCOC(=O)/C=C1\CN(Cc2cc(OC)c(OC)c(OC)c2)S(=O)(=O)c2ccc(C(F)(F)F)cc21 the results were HepG2 tox -15%, Six1-Eya2 blk 4, CtBP-E1A blk 0, TGFb inhibitor 8.9µM*, ATXN2 expr inh inconclusive and S2 tox inconclusive.
For COc1ccc(-c2ccc(OC)c(C3C4C=CCC(C)C4C(=O)N3Cc3ccccc3)c2)cc1 (configuration not stated) the results were HepG2 tox -2% and TGFb inhibitor -2%.
Screening O=C(NC(NC(=S)Nc1cccc(Cl)c1)C(Cl)(Cl)Cl)OCc1ccccc1 (configuration not stated) returned HepG2 tox 11µM*, Six1-Eya2 blk -9, CtBP-E1A blk 11, TGFb inhibitor 6.3µM*, ATXN2 expr inh inconclusive and S2 tox inconclusive.
CN(C)CCCNc1nc2cc(-c3cccc(C(F)(F)F)c3)sc2c(=O)n1C was read as HepG2 tox -93%, Six1-Eya2 blk 8, CtBP-E1A blk -4, TGFb inhibitor inconclusive, ATXN2 expr inh 20µM* and S2 tox 32µM*.
Cc1ccc(CNc2ncnc3sc(C(=O)N4CCC(N5CCCC(O)C5)CC4)c(C)c23)o1 (configuration not stated) was read as S2 tox inactive.
CC1CCN(C(=O)Cn2c(=O)n(CCCCCC(=O)NCc3ccccc3Cl)c(=O)c3sccc32)CC1 was read as HepG2 tox -16% and TGFb inhibitor -1%.
`CC(=O)N1CCC(C(=O)N2CCN(S(=O)(=O)c3ccc(Cl)s3)CC2)CC1` gave HepG2 tox 14µM*, Six1-Eya2 blk 0, CtBP-E1A blk 22, TGFb inhibitor -16%, ATXN2 expr inh -10% and S2 tox inactive.
COC(=O)c1ccc(/C=C2\CCn3c2nc2cc(C(=O)O)ccc2c3=O)cc1 was read as HepG2 tox 11%, Six1-Eya2 blk -66*, CtBP-E1A blk inconclusive, TGFb inhibitor 18%, ATXN2 expr inh -9% and S2 tox inactive.
`COc1cc(/C=C(\C#N)c2nc3ccccc3s2)cc([N+](=O)[O-])c1O` gave HepG2 tox -19%, Six1-Eya2 blk inconclusive, CtBP-E1A blk -27, TGFb inhibitor 6%, ATXN2 expr inh 24%[11.3 µM] and S2 tox inactive.
For Cc1ccc(S(=O)(=O)N2CC3(O)CN(C(=O)OC(C)C)N(C(=O)OC(C)C)CC3(OC(=O)NCc3ccccc3F)C2)cc1 (configuration not stated) the results were HepG2 tox -31%, Six1-Eya2 blk -1, CtBP-E1A blk 4, TGFb inhibitor inconclusive, ATXN2 expr inh 0% and S2 tox 22µM*.
Clc1ccccc1C(c1ccccc1)(c1ccccc1)n1ccnc1 was read as HepG2 tox 20µM*, Six1-Eya2 blk -9, CtBP-E1A blk -6, TGFb inhibitor inconclusive, ATXN2 expr inh inconclusive and S2 tox inconclusive.
Screening Cc1ccc2nc(NC(=O)CSc3cc(C)[nH]c(=O)n3)sc2c1 returned HepG2 tox -14%, TGFb inhibitor 7%, ATXN2 expr inh 10% and S2 tox inactive.
`COc1ccc(OCc2cc(=O)c3ccc4c(c3o2)C=CC(C)(C)O4)cc1OC` gave HepG2 tox -23%, Six1-Eya2 blk -21, CtBP-E1A blk 0, TGFb inhibitor inconclusive, ATXN2 expr inh -4% and S2 tox inconclusive.
`CCCCN(CCCC)C(=S)[S-].CCCCN(CCCC)C(=S)[S-].[Zn+2]` gave S2 tox 8.9µM*.
For CC(=NNC(=S)Nc1ccccc1)c1ccccn1 the results were HepG2 tox -38%, Six1-Eya2 blk -89*, CtBP-E1A blk inconclusive, TGFb inhibitor inconclusive and S2 tox inconclusive.
For O=C(c1ccccc1-n1cccn1)N1CCOc2ccc(CN3CCOCC3)cc2C1 the results were S2 tox inactive.
Screening Nc1nc(Cl)nc2c1ncn2C1CC(O)C(CO)O1 (configuration not stated) returned HepG2 tox -56%, Six1-Eya2 blk 5, CtBP-E1A blk -18, TGFb inhibitor inconclusive, ATXN2 expr inh 1.8µM* and S2 tox inactive.
`Cc1cc(N(C)Cc2ccccc2)n2nc(-c3ccc(C(C)(C)C)cc3)nc2n1` gave HepG2 tox -7%, TGFb inhibitor -2%, ATXN2 expr inh 11% and S2 tox inactive.
`CCCCCCCCNS(=O)(=O)CCNCc1ccccc1OC` gave HepG2 tox 13µM*, Six1-Eya2 blk 11, CtBP-E1A blk 18, TGFb inhibitor inconclusive, ATXN2 expr inh -36% and S2 tox inconclusive.
`O=c1[nH]nc(N=Nc2c(O)[nH]c3ccc(F)cc23)c(=O)[nH]1` gave HepG2 tox -2%, Six1-Eya2 blk -80*, CtBP-E1A blk -71*, TGFb inhibitor -3%, ATXN2 expr inh 3% and S2 tox inactive.
